Results filed as inconclusive are left out. Active and inactive are the calls of the source. Rule for the calls, unless noted: active = hit-call score of the fitted dose curve at least 0.9, where 1 is the maximum; inconclusive = response in the unintended direction; inactive = score below 0.9.
Key:
[1] = TOX21_p53_BLA_p2_viability: Viability Assessment in the Tox21 HCT-116 p53 Agonism Beta-lactamase Assay, Phase 2 (AID 2283591);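 note: actives lower the ATP signal meaning cytotoxicity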
Method in brief: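 HCT116 p53-bla cells, 4000/well, dosed after 5 h plating (217-fold dilution of DMSO stocks) and incubated 16 h at 37C. Viability taken as cellular ATP by CellTiter-Glo luminescence after 30 min RT; signal loss marks cytotoxicity.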

[2] = molecular target: Cellular tumor antigen p53 (Homo sapiens) (UniProt P04637); test: TOX21_p53_BLA_p2_ratio: Tox21 HCT-116 p53 Agonism Beta-lactamase Assay, Ratio, Phase 2 (AID 2283592)
Chain of Cellular tumor antigen p53 (Homo sapiens) (P04637 whole entry, looked up): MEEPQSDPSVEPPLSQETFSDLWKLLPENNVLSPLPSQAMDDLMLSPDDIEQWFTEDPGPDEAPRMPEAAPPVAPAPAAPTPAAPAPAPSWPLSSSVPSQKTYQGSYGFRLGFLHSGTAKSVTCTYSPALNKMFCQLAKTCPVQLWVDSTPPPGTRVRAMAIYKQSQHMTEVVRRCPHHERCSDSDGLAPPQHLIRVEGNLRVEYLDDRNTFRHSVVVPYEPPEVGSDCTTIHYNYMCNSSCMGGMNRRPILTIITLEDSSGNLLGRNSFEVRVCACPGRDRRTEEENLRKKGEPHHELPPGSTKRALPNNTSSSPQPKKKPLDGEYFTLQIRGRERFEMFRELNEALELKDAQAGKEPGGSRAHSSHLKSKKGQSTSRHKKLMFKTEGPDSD
Method in brief: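 Read-out is the blue/green (460/530 nm, 405 nm excitation) ratio after 2 h CCF4-AM loading, fitted as gain versus DMSO. Compounds, pinned at 217-fold dilution from DMSO stocks, stayed 16 h on HCT-116 beta-lactamase reporter cells seeded 5 h earlier.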

[3] = TOX21_p53_BLA_p4_viability: Viability Assessment in the Tox21 HCT-116 p53 Agonism Beta-lactamase Assay, Phase 4 (AID 2283597);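 note: hits lower the luminescence signal meaning cytotoxicity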
Method in brief: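 Cytotoxicity as reduced cellular ATP (CellTiter-Glo luminescence, 30 min room temperature), measured in the same wells following the CCF4 FRET p53 reading. Human HCT-116 cells received compounds in DMSO (217-fold dilution) for 16 h.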

[4] = molecular target: Cellular tumor antigen p53 (Homo sapiens) (UniProt P04637); test: TOX21_p53_BLA_p3_ratio: Tox21 HCT-116 p53 Agonism Beta-lactamase Assay, Ratio, Phase 3 (AID 2283596)
Method in brief: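 Cells were seeded at 4000/well, rested 5 h at 37C, then dosed with DMSO compound solutions (217-fold dilution) for 16 h. CCF4-AM substrate was loaded for 2 h at room temperature, and the 460/530 nm emission ratio was fitted for gain of signal versus DMSO.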

[5] = TOX21_p53_BLA_p5_viability: Viability Assessment in the Tox21 HCT-116 p53 Agonism Beta-lactamase Assay, Phase 5 (AID 2283600)
Method in brief: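 Viability came from CellTiter-Glo ATP luminescence, read after 30 min at room temperature. Before this, HCT-116 p53-bla cells (4000/well) had 16 hours of compound exposure at 37C, with DMSO stocks diluted 217-fold on transfer.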

[6] = molecular target: Cellular tumor antigen p53 (Homo sapiens) (UniProt P04637); test: TOX21_p53_BLA_p4_ratio: Tox21 HCT-116 p53 Agonism Beta-lactamase Assay, Ratio, Phase 4 (AID 2283601)
Method in brief: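 HCT-116 p53 beta-lactamase reporter cells (4000/well) preincubated 5 h, then compound (217-fold dilution of DMSO stock) for 16 h at 37C. CCF4-AM substrate added 2 h at room temperature; 460/530 nm emission ratio fitted upward versus DMSO.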

[7] = molecular target: Cellular tumor antigen p53 (Homo sapiens) (UniProt P04637); test: TOX21_p53_BLA_p5_ratio: Tox21 HCT-116 p53 Agonism Beta-lactamase Assay, Ratio, Phase 5 (AID 2283599)
Method in brief: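 HCT-116 p53-bla cells (4000/well) plated 5 h, dosed with compound (217-fold DMSO dilution) for 16 h at 37 C; CCF4-AM substrate 2 h at room temperature. Activity is the 460/530 nm emission ratio (405 nm excitation), fitted in gain-of-signal direction versus DMSO.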

[8] = molecular target: PGR (gene 5241) (UniProt P06401); test: TOX21_PR_BLA_Followup_Agonist_ratio: Tox21 HEK293 Progesterone Receptor (PR) Agonism Beta-lactamase Follow-Up Assay, Ratio (AID 2283933)
Chain of PGR (gene 5241) (P06401 whole entry, looked up): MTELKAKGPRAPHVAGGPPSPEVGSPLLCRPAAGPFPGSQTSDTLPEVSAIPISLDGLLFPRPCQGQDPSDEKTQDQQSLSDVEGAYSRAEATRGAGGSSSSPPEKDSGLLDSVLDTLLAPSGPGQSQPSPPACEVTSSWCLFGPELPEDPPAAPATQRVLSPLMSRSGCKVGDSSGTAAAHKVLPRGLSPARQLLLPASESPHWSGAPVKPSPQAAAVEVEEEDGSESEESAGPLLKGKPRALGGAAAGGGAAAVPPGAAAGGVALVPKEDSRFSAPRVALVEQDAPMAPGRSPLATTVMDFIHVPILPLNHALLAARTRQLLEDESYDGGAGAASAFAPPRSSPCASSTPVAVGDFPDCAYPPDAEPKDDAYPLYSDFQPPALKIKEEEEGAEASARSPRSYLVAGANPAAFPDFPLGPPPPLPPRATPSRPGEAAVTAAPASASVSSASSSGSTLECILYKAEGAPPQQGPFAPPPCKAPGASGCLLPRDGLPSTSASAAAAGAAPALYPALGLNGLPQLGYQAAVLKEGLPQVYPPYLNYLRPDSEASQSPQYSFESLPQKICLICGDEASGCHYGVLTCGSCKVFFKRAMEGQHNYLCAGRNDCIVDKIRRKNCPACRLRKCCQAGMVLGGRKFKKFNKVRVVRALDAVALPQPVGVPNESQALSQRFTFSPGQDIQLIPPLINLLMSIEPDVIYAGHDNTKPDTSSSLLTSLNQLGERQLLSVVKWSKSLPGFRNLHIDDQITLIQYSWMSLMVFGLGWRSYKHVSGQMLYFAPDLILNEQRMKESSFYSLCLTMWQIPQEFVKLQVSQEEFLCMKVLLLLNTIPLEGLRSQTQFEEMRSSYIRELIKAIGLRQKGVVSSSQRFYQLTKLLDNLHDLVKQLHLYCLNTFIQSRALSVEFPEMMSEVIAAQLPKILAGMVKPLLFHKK
Method in brief: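 Beta-lactamase reporter readout: ratio of cleaved (ch2) to uncleaved (ch1) substrate after 2 h room-temperature loading, following 16 h compound exposure at 37C. Cells were PR-UAS-bla HEK293T in 2% charcoal-stripped FBS medium. Viability was multiplexed by CellTiter-Glo.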

[9] = molecular target: PGR (gene 5241) (UniProt P06401); test: TOX21_PR_BLA_Followup_Antagonist_ratio: Tox21 HEK293 Progesterone Receptor (PR) Antagonism Beta-lactamase Follow-Up Assay, Ratio (AID 2283934);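 note: PR-UAS-bla HEK293T cells stimulated with 1 nM R5020 agonist for 16 hr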
Method in brief: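 Readout is the blue/green (ch2/ch1) substrate cleavage ratio after 2 hours at room temperature, following 16 hr co-treatment of PR-bla HEK293T cells with compound and 1nM promegestone. Multiplexed CellTiter-Glo viability flags cytotoxicity; DMSO baseline.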

[10] = TOX21_PR_BLA_Followup_Agonist_viability: Viability Assessment in the Tox21 HEK293 Progesterone Receptor (PR) Agonism Beta-lactamase Follow-Up Assay (AID 2283935);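 note: signal loss means lower viability so actives are cytotoxic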
Method in brief: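 Run multiplexed with the beta-lactamase FRET read, this endpoint measures ATP by CellTiter-Glo luminescence (30 min, room temperature). PR-UAS-bla HEK293T cells received compound 6 hr after plating and were then incubated 16 hr at 37C in 2% stripped serum.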

[11] = TOX21_PR_BLA_Followup_Antagonist_viability: Viability Assessment in the Tox21 HEK293 Progesterone Receptor (PR) Antagonism Beta-lactamase Follow-Up Assay (AID 2283936);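 note: cells exposed to compound with R5020 agonist for 16 h; hits lower the luminescence signal meaning cytotoxicity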
Method in brief: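 PR-UAS-bla HEK293T cells in medium with 2% charcoal-stripped FBS were treated with compounds plus R5020 for 16 hr at 37C. After the beta-lactamase read, CellTiter-Glo was added to the same wells and luminescence read after 30 min at room temperature.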

[12] = molecular target: PGR (gene 5241) (UniProt P06401); test: TOX21_PR_LUC_Followup_Agonist: Tox21 HEK293 Progesterone Receptor (PR) Agonism Luciferase Follow-Up Assay (AID 2283937; active = hit-call score of the fitted dose curve at least 0.9, where 1 is the maximum; inactive = score below 0.9)
Method in brief: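 Agonism scored as luciferase induction over DMSO, read by ONE-Glo after 30 min at RT. Compounds were incubated 16 h at 37C on HEK293-PR-A-luc cells (3,000/well, pre-plated 5 h) previously grown 5 days in charcoal-stripped serum.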

[13] = molecular target: PGR (gene 5241) (UniProt P06401); test: TOX21_PR_LUC_Followup_Antagonist: Tox21 HEK293 Progesterone Receptor (PR) Antagonism Luciferase Follow-Up Assay (AID 2283938);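 note: curve fitted upward as signal gain over DMSO baseline despite antagonist label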
Method in brief: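 Luminescence from ONE-Glo was measured 30 min after reagent addition, following 16 h exposure of HEK293-PR-A-luc cells (3,000/well, plated 5 h earlier) to DMSO-dissolved compounds at 37C; DMSO served as baseline.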

[14] = TOX21_PR_LUC_Followup_Antagonist_viability: Viability Assessment in the Tox21 HEK293 Progesterone Receptor (PR) Antagonism Luciferase Follow-Up Assay (AID 2283940)
Method in brief: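 Viability counter-readout: cellular ATP measured by luciferase luminescence after 16 h compound exposure at 37C of HEK293-PR-A-luc cells, which had been cultured in charcoal-stripped serum and seeded 5 h beforehand.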

[15] = TOX21_PR_LUC_Followup_Agonist_viability: Viability Assessment in the Tox21 HEK293 Progesterone Receptor (PR) Agonism Luciferase Follow-Up Assay (AID 2283941);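 note: loss of signal means cytotoxicity so actives lower viability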
Method in brief: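 Cytotoxicity counter-readout in the PR-A luciferase reporter line HEK293, with 16 h compound exposure at 37C after cells were cultured in charcoal-stripped serum. Cellular ATP quantified by CellTiter-Glo luminescence.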

Measured: AC50

O=C(O)C=CC(=O)Nc1ccc(S(=O)(=O)Nc2nccs2)cc1
inactive: [1] | [2] | [3]

CC(C)CCCC(C)CCCC(C)CCCCC(C)CCCC(C)CCCC(C)C (stereo not drawn)
inactive: [1] | [2] | [4] | [5] | [6]

O=C(O)c1ccc[n+]([O-])c1
inactive: [1] | [2] | [4] | [5] | [6]

Cc1cc(C)cc(OCC2CNC(=O)O2)c1 (stereo not drawn)
inactive: [1] | [2] | [4] | [6]

CCOC(=O)O[C@]1(C(=O)OCCl)CC[C@H]2[C@@H]3CCC4=CC(=O)C=C[C@]4(C)[C@H]3[C@@H](O)C[C@@]21C
inactive: [1] | [2] | [4] | [6]

CC[C@@H](C)[C@@H](N)C(=O)O
inactive: [1] | [2] | [3] | [7]

CCn1c2ccccc2c2cc([N+](=O)[O-])ccc21
active: [9] 6.29 µM | [13] 8.06 µM
not listed: [3] | [5]
inactive: all other assays above
